An excerpt weighted towards active compounds, which were near 19% of everything screened.
DT40 TDP1 CPT: growth inhibition of DT40 Tdp1-/-;hTDP1 cells with camptothecin (screen for TDP1 inhibitors); chicken DT40 Tdp1-/-;hTDP1 cells + 20 nM CPT, ATP luminescence, 48 h; Potency, µM (top dose mostly 46.2 µM), actives largely listed as inhibitors; AID 686979; hit rate 12% among 420,000; further: nearly all actives have a fitted effect of over 55% in size
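Cell growth measured by CellTiter-Glo luminescence after a minimum 48 h, 37 C compound exposure with 20 nM CPT in Tdp1-knockout DT40 cells stably expressing hTDP1, seeded 400/well; qHTS titration format.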
DT40 TDP1 no CPT: qHTS for Inhibitors of human tyrosyl-DNA phosphodiesterase 1 (TDP1): qHTS in cells in absence of CPT. DT40 Tdp1-/- hTDP1 cells, no CPT, ATP luminescence, 48 h. Potency, µM (doses to about 46.2 µM), actives largely listed as inhibitors. hit rate 15% among 420,000. AID 686978, 2013; further: nearly all actives have a fitted effect of over 55% in size
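Growth kinetics read by CellTiter-Glo luminescence after ≥48 hr at 37 °C. Cells: DT40 Tdp1-/- stably carrying human TDP1, 400 per well, compound exposure in the absence of CPT (DMSO vehicle).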
HepG2 tox: counter-screen for TGF-b inhibitors: cytotoxicity in HepG2 cells. HepG2 CAGA-GFP viability, ATP luminescence, 18 h. Potency, µM (series often up to 46.1 µM), usual class: cytotoxic. hit rate 0.76% among 410,000. AID 588856
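CellTiter-Glo luminescence gave cytotoxicity after 18 hours at 37 degrees C. The cells were HepG2 CAGA-GFP in 1% FBS DMEM, stimulated with 500 pg/mL TGF-beta after compound addition. %Activity was normalised to no-cell wells (complete cell-killing) and DMSO (no toxicity), and curves were fitted and classified.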
S-ASM inh: inhibitors of human secretory acid sphingomyelinase; P17405; placental ASM, HMU-PC fluorogenic substrate, 60 min; Potency, µM (series often up to 57.5 µM), most hits filed as inhibitors; hit rate 0.006% among 340,000
Target sequence (P17405 47-631 limits assumed): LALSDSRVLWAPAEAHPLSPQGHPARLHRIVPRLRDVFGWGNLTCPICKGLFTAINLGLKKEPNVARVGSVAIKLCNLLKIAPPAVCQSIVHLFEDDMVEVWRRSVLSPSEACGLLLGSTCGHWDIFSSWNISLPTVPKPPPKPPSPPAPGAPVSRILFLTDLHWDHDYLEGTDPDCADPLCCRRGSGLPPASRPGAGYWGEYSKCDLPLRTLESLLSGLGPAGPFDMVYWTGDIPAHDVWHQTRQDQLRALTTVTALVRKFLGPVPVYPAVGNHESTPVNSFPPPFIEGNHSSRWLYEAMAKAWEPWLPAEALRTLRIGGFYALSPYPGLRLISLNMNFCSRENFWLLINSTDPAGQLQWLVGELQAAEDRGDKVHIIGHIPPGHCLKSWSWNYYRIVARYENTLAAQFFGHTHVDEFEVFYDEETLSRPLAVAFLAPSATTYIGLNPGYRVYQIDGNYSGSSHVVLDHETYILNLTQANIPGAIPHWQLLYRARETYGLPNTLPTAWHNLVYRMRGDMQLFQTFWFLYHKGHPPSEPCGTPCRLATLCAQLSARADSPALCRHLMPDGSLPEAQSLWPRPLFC
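qHTS format. ASM enzyme prepared from human placenta hydrolyses the fluorogenic substrate HMU-PC0 (9 uM final) over 60 min at 37 °C after a 10 min compound preincubation.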
IL-1B inflam inh: inflammasome signaling inhibition, IL-1 beta readout | THP-1 LPS/ATP IL-1B secretion, AlphaLISA, 16 h; active compounds read low | activity change, % at 57.5 µM | hit rate 4.7% among 360,000 | AID 743279; in the data active means activity change below about -50%; inconclusive means mostly about -30% to -49%
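Secreted IL-1B measured by AlphaLISA bead assay after 16 h compound exposure of THP-1 cells; compounds (final up to 57.5 uM) added 1 h before LPS (250 ng/mL) and ATP (1.25 mM) stimulation; lower signal means less secretion.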
TGFb SMAD3 inh: TGF-b pathway inhibition. Potency, µM (series often up to 46.1 µM), usual class: inhibitors. hit rate 1.2% among 410,000. HepG2 CAGA-GFP TGF-b/SMAD3 reporter, GFP fluorescence, 18 h; TGF-beta stimulated, 500 pg/mL final. AID 588855; further: nearly all actives have a fitted effect of over 65% in size
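Smad-responsive CAGA-GFP expression was quantified in HEPG2 cells exposed to compounds and 500 pg/mL final TGF-beta for 18 h at 37 degrees C; unstimulated wells defined full inhibition.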
Hits are given with their value; – = inactive; ? = inconclusive; · = no result given; [ ] = dose if it differs, or a comment. Unless noted, the call rests on the fitted dose curve; in most records, active means well fitted curve in the direction sought with a large enough effect; inconclusive means small, poorly fitted or top-dose-only effect, or another doubt; inactive means no such curve, though single readings can be large; an effect the other way counts as inactive or inconclusive.

SMILES	DT40 TDP1 CPT	DT40 TDP1 no CPT	HepG2 tox	S-ASM inh	IL-1B inflam inh	TGFb SMAD3 inh
CC(C)(C)OC(=O)NCCCC[C@H](NC(=O)c1nc[nH]c1C(=O)N[C@@H](CCCCNC(=O)OC(C)(C)C)C(=O)OC(C)(C)C)C(=O)OC(C)(C)C	15µM	23µM	–	–	–	?
CC(=O)c1cccc(NC(=O)COC(=O)c2ccccc2C)c1	–	–	–	–	–	–
CN(CC(=O)Nc1ccc(Cl)cc1F)S(=O)(=O)c1ccc2c(c1)n(C)c(=O)c(=O)n2C	–	–	–	·	·	–
COc1nnc(-c2ccc(N3CCOCC3)c(NC(=O)c3ccco3)c2)c2ccccc12	?	25.9µM	–	–	–	–
CC(C)(C)OC(=O)N/N=C/c1cc(N=Nc2ccccc2)ccc1O	?	?	–	–	–	?
Cc1cc2c(cc1C)C(c1cccc([N+](=O)[O-])c1)CC(=O)N2 (stereo unspecified)	23µM	18µM	–	–	–	–
COc1cc(CC(=O)N2CCN(S(=O)(=O)c3ccc(C(C)C)cc3)CC2)cc(OC)c1OC	20.6µM	20.6µM	–	·	–	–
CCc1cc(C(=O)N/N=C/c2ccc(OC)cc2)c2ccccc2n1	7.3µM	3.3µM	–	–	–	–
COc1cccc(C2(CC(=O)N3CCN(c4ccccn4)CC3)CC(=O)N(C3CCCC3)C2=O)c1 (stereo unspecified)	–	?	·	·	·	·
COC(=O)c1ccc(OCC(O)CN2CCOCC2)cc1 (stereo unspecified)	–	–	–	–	–	–
COc1ccc2c(c1OC)C(=O)N1C2SC[C@H]1C(=O)NC1CCCCC1 (stereo partly specified)	–	?	–	–	–	–
CN1CCC(=NNC(=O)c2cn(-c3ccccc3)nc2-c2ccccc2)CC1	–	?	–	–	–	–
Cc1cc(C(=O)NCc2ccccc2Cl)c2c(C)nn(-c3cccc(F)c3)c2n1	?	20.6µM	–	·	·	–
Cc1ccc(S(=O)(=O)N2CCCC(c3nc(-c4ccc(C)o4)no3)C2)cc1 (stereo unspecified)	–	–	–	–	-73.1	–
COc1ccccc1N(Cc1ccccc1)S(=O)(=O)c1cccc(C(=O)O)c1	–	–	–	–	–	–
CCN(CC(=O)Nc1ccc(Br)c(C)c1)CC(=O)NC(C)C	?	15µM	–	–	–	–
COc1ccc(/C=C/c2c(-c3ccc(OC)cc3)oc3ccccc23)cc1	–	–	–	–	–	–
Cc1ccc(N(C)S(=O)(=O)c2nnc(NC(=O)c3ccco3)s2)cc1	–	–	–	–	–	–
Cc1ccc(CN2CCc3nnc(C(NS(C)(=O)=O)C(C)C)n3CC2)cc1C (stereo unspecified)	–	–	·	·	·	·
Cc1ccc(S(=O)(=O)Nc2ccc(F)c(F)c2O)cc1	–	?	·	·	–	·
Cc1ccccc1OCC(=O)N1N=C(C(F)(F)F)CC1(O)C(C)(C)C (stereo unspecified)	?	16.4µM	11.2µM	–	–	?
CCn1cc2nc(SCc3cccc(C(F)(F)F)c3)n(CCc3ccccc3)c(=O)c2n1	23µM	13µM	–	·	·	?
O=C(N/N=C/c1ccc(N2CCOCC2)s1)c1ccc(O)cc1	–	–	–	·	?	–
C=CCSC1=C(C#N)C(c2ccccc2Cl)C(C(=O)c2cccs2)C(O)(C(F)(F)F)N1 (stereo unspecified)	?	16.4µM	–	–	–	?
COc1ccc2cc(C3CC(c4ccco4)=NN3S(C)(=O)=O)c(Cl)nc2c1 (stereo unspecified)	?	?	–	–	–	–
SMILES	DT40 TDP1 CPT	DT40 TDP1 no CPT	HepG2 tox	S-ASM inh	IL-1B inflam inh	TGFb SMAD3 inh
N#C/C(=C\c1ccc(-c2cccc(Cl)c2)o1)C(=O)Nc1cccc(C(F)(F)F)c1	?	?	–	·	·	–
CCS(=O)(=O)N1CCC(C(=O)Nc2ccc(C(C)=O)cc2)CC1	–	–	–	–	–	–
COc1ccc(C2Nc3ccccc3C(=O)N2c2cccc3ccccc23)cc1COc1c(C)cccc1C (stereo unspecified)	3.2µM	2.8µM	–	·	·	–
Cc1cc(NC(=O)CSc2nnc(-c3ccccc3Cl)o2)no1	–	–	–	–	–	–
O=C(c1ccc(F)cc1)C1CCN(C(=O)c2ccc(Cl)cc2)CC1	?	18.4µM	–	–	–	?
Cc1ccc(S(=O)(=O)NCc2ccccc2NS(=O)(=O)c2ccc(C)cc2)cc1	?	?	·	·	–	·
CS(=O)(=O)c1ccc(S(=O)CC(=O)OCc2ccccc2)c([N+](=O)[O-])c1 (stereo unspecified)	0.23µM	0.33µM	7.1µM	–	-163	4.5µM
Cc1ccc(NC(=O)CN2C(=O)S/C(=C\c3cc(Cl)c(OCC(=O)O)c(Cl)c3)C2=O)cc1	–	–	–	?	–	–
COc1ccccc1N1CCN(C(=O)c2ccc3c(c2)N(Cc2ccccc2)C(=O)c2ccccc2S3(=O)=O)CC1	?	11.6µM	–	·	·	·
CC(C)CCNC(=O)C1CCN(C(=O)N2CCOc3ccc(Cl)cc32)CC1	26µM	?	–	·	·	?
COc1ccc(S(=O)(=O)N(C)C[C@H]2OCc3cnnn3CCCC(=O)N([C@H](C)CO)C[C@@H]2C)cc1	–	–	–	·	–	–
Cc1cc(C)nc(Nc2ccc(F)cc2)n1	–	–	–	–	–	–
CCC(C)(CCNC(=O)Cc1ccccc1)c1ccccc1OC (stereo unspecified)	23µM	?	–	–	?	–
COc1cccc(-n2nnc(-c3nc(-c4ccccc4F)no3)c2C)c1	?	?	–	·	·	–
Cc1ccccc1Oc1nnc(-c2cccs2)c2ccccc12	?	?	–	–	–	?
S=c1nc(-c2csc3c2CCCC3)[nH][nH]1	16µM	16µM	–	–	–	–
Cc1ccc(CNS(=O)(=O)c2ccc3c(c2)NC(=O)C(C)S3)cc1 (stereo unspecified)	?	–	–	–	–	?
CN(CC(=O)NC(=O)NC1CCCCC1)CC(=O)Nc1ccccc1C(F)(F)F	?	?	–	·	–	–
CCOc1ccc(Nc2oc(/C=C/c3ccc(OC)c(OC)c3)nc2C#N)cc1	?	?	–	·	·	?
